Screen size: about 96,000 compounds; about 100 (0.1%) were called active.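 How the source made its calls: active means displacement above 50% at 20 µM plus a fluorescence interference ratio under 1.5; inactive means the rest.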 The entries come from a sample that favours actives as a whole. Potency and affinity values are given separately.
The compounds below were run against Bcl-2-like protein 10 (Homo sapiens) (UniProt Q9HD36) (assay: Bcl-B/TR3 peptide binding disruption – biochemical, fluorescence polarization, FITC-TR3 peptide, selectivity assay for Bfl-1 inhibitor project, primary screen (AID 748;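 further: plate controls were wells without compound for no effect and wells lacking Bcl-B protein for full effect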)). Conditions: FP displacement of FITC-TR3 peptide from Bcl-B; at 20 µM; stronger effect = higher value.

displacement, inactive:
Cc1ccc(NC(=O)CSc2nnc(-c3ccc(S(=O)(=O)N4CCOCC4)cc3)n2C)cc1 0.6%, CCS(=O)(=O)N1Cc2ccccc2CC1C(=O)N1CCN(c2ccccc2)CC1 (configuration not stated) 27%, O=C(COC(=O)c1cc(-c2ccco2)nc2ccccc12)NCc1ccccc1 -3%, O=C(Nc1ccc2nsnc2c1)N1CCCCCC1 1.1%, O=C(N1CCOCC1)N1CCN(c2nc(-c3ccccc3)cs2)CC1 -0.8%, O=C(COC(=O)c1ccco1)NCc1ccco1 3.5%, Cc1cccc(NC(=O)CSc2nnc(-c3ccco3)o2)c1C 7.2%, O=C(O)c1cc2c([nH]c1=O)CCCC2 -1%, Clc1ccc(Cn2ncc3c(NCCN4CCOCC4)ncnc32)cc1 -10.2%, COc1ccc(OC)c(C2=NO[C@@H]3C(=O)N(c4cc(Cl)ccc4OC)C(=O)[C@H]23)c1 6%, CCCc1nnc(NC(=O)CCC(=O)N2CCN(CCOc3ccc(C)cc3)CC2)s1 1.6%, CCOc1cc(N2CCOCC2)c(OCC)cc1NC(=O)CN1C(=O)NC2(CCc3ccccc32)C1=O (configuration not stated) -7.8%, O=C1CCCN1c1ccc(Br)cc1 -0.3%, O=C(c1cc2c(s1)CCCCC2)N1CCN(c2ncccn2)CC1 -2.1%, Cc1ccc(S(=O)(=O)NC2=C(N3CCN(Cc4ccccc4)CC3)C(=O)c3ccccc3C2=O)cc1 12.6%, O=C(COC(=O)CCCN1C(=O)c2ccccc2C1=O)Nc1ncc(Cl)cc1Cl 43.6%, Cc1ccccc1C(=O)/C=C1/c2ccccc2CC(C)(C)N1C 4.3%, CCCn1c(SCC(=O)NCCc2ccc(OC)c(OC)c2)nc2c1c(=O)n(C)c(=O)n2C -14.2%, COc1ccc(C(=O)N2CCOCC2)cc1Br -9.8%, Clc1cccc(/C=N\Nc2nccs2)c1 -14.4%, O=C(CCN1CCc2ccccc2CC1)c1ccc2c(c1)OCCO2 19.8%, c1ccc2c(c1)nnn2Cc1nnc2sc(-c3ccncc3)nn12 -19.6%, O=C(O)c1cccc(N2CCCC2)c1 -2.4%, CC(=O)c1ccc(NC(=O)c2noc3c2CCCCC3)cc1 -0.9%, COc1ccc(-c2cc(C(F)(F)F)nc(SCC(=O)N3CCOCC3)n2)cc1OC -2.2%, Cc1nnc(NC(=O)Cc2cccs2)s1 40.2%, Cn1c(=O)c2c3c(sc2n2c(SCc4ccc5c(c4)OCO5)nnc12)COC(C)(C)C3 -8.4%, CCCCC(=O)Nc1ccc(NC(=O)CCCC)nc1 -8.6%, O=CNCCCc1nc2ccccc2n1Cc1cccc2ccccc12 1.8%, O=C(O)Cc1coc(-c2ccc(F)cc2)n1 -15.2%, Cc1ccc(S(=O)(=O)N2CCOCC2)cc1C(=O)OCC(=O)N1c2ccccc2NC(=O)C1(C)C 25%, COc1cc(CCC(=O)OCC(=O)Nc2ncc(Cl)cc2Cl)cc(OC)c1OC 32.6%, COc1ccc(Nc2nc(N3CCCCC3)c3ccccc3n2)cc1 6.9%, Cc1ccc(C)n1-c1ccc(C(=O)O)cc1 42.6%, CCOc1ccc(C(c2c(C)[nH][nH]c2=O)c2c(C)[nH][nH]c2=O)cc1OC 8.5%, O=C1C(C=Nc2ccccc2O)=C(O)c2ccccc21 -6.7%, Cc1cc(C)nc(/N=C(\N)C2=C(O)CC(C)(C)CC2=O)n1 -12.3%, Cc1ccc(-c2nc3s/c(=C\c4ccco4)c(=O)n3n2)cc1 -14.4%, C/C(N)=C(/C#N)C(=O)CSc1nnc(Nc2ccccc2C)s1 4.3%, Nc1cc(N)nc(SCC(=O)c2ccccc2)n1 -7.4%, CC1(CC(=O)O)SC(=O)NC1=O (configuration not stated) -6%, O=C(CC1C(=O)OCN1C(=O)OCc1ccccc1)OCC(=O)c1ccccc1 (configuration not stated) -0.3%, COC(=O)c1cccc(NC(=O)COC(=O)CSc2nc(C)cc(C)n2)c1 -13.3%, CCOC(=O)c1c(COC(=O)c2ccco2)nc2ccccc2[n+]1[O-] -4.9%, COc1ccc2c3c(cccc13)N(C)N=C2C 20.3%, COc1cc(C(=O)NCCC(=O)NCCCN2CCCCC2C)cc(OC)c1OC (configuration not stated) -7%, COc1ccc(NC(=O)C2CCCN(c3c4c(nc5ncnn35)CCC4)C2)cc1 (configuration not stated) -4.1%, C/C(N)=C(/C#N)C(=O)CSc1nc2ccc(C)cc2[nH]1 8.9%, Cc1ccc(NC(=O)c2nc[nH]c2C(=O)Nc2ccc(C)cc2)cc1 4%, COc1ccc(NC(=O)C2CCN(C(=O)c3ccc(OC)cc3)CC2)cc1 3.5%, Cc1cc(C(=O)NCCC2=CCCCC2)no1 -6.6%, CCn1c(SCC(=O)Nc2ccc(S(N)(=O)=O)cc2)nnc1-c1ccccc1OC -8.3%

— PubChem BioAssay AID748 (Sanford-Burnham Center for Chemical Genomics, 2007)
